Read-out in assay [1]: Interleukin 6 (IL6), IL6 (gene 3569)
As to the kind of experiment: BSK_BT_xIL6: BioMAP Diversity Plus: BT Assay for Interleukin 6 (IL6) Biomarker Activity (AID 2284228). The conditions noted are these: primary human B cells with PBMC. In outline: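 Readout: secreted IL-6 via Luminex xMAP multiplex, 24 h post-dosing. System: primary human B cells co-cultured with PBMC. Signal change scored relative to DMSO vehicle, positive fitting direction.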

Read-out in assay [2]: Interleukin 17F (IL17F), IL17F (gene 112744)
Briefly: BSK_BT_xIL17F: BioMAP Diversity Plus: BT Assay for Interleukin 17F (IL17F) Biomarker Activity (AID 2284243). The settings on record: primary human B cells with PBMC. In a few lines: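 Secreted IL-17F, read on LumineX xMAP beads, was taken as the endpoint. Cultures combined human B cells and peripheral blood mononuclear cells, sampled 24 hours after dosing, with DMSO serving as negative control.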

Read-out in assay [3]: Vascular cell adhesion molecule 1 (VCAM1), VCAM1 (gene 7412)
As to the kind of experiment: BSK_BF4T_VCAM1: BioMAP Diversity Plus: BF4T Assay for Vascular cell adhesion molecule 1 (VCAM1) Biomarker Activity (AID 2284249). The settings on record: primary human bronchial epithelial cells with fibroblasts. In outline: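 Cell-surface VCAM-1 quantified by ELISA after 24 h chemical exposure of human bronchial epithelial/dermal fibroblast co-cultures, with SRB staining in parallel wells for cytotoxicity; DMSO baseline, positive-direction fitting.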

Read-out in assay [4]: Interleukin-8 (IL8), CXCL8 (gene 3576)
Briefly: BSK_BF4T_IL8: BioMAP Diversity Plus: BF4T Assay for Interleukin-8 (IL8) Biomarker Activity (AID 2284263). The settings on record: primary human bronchial epithelial cells with fibroblasts. In outline: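 Human bronchial epithelial cells with dermal fibroblasts co-culture; IL-8 measured by ELISA 24 hours after dosing, fitted vs DMSO. Cytotoxicity tracked in parallel cultures by SRB total-protein staining.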

Read-out in assay [5]: TIMP metallopeptidase inhibitor 1 (TIMP1), TIMP1 (gene 7076)
Briefly: BSK_MyoF_TIMP1: BioMAP Diversity Plus: MyoF Assay for TIMP metallopeptidase inhibitor 1 (TIMP1) Biomarker Activity (AID 2284269). The conditions noted are these: primary human lung fibroblasts. In a few lines: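 Fibroblasts from human lung are dosed with chemical, cultured 24 h, and assayed for TIMP-1 by ELISA. Increases over the DMSO baseline are scored, with SRB total-protein staining run in parallel for cytotoxicity.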

Read-out in assay [6]: Interleukin-8 (IL8), CXCL8 (gene 3576)
Briefly: BSK_IMphg_IL8: BioMAP Diversity Plus: IMphg Assay for Interleukin-8 (IL8) Biomarker Activity (AID 2284277). The conditions noted are these: primary human endothelial cells with macrophages. In outline: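 IL-8 levels were measured by ELISA 24 h after dosing in primary human venular endothelial cell–macrophage cultures, referenced to DMSO; parallel SRB staining monitored overt cytotoxicity.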

Read-out in assay [7]: Interleukin-1 alpha (IL1a), IL1A (gene 3552)
As to the kind of experiment: BSK_IMphg_IL1a: BioMAP Diversity Plus: IMphg Assay for Interleukin-1 alpha (IL1a) Biomarker Activity (AID 2284290). The conditions noted are these: primary human endothelial cells with macrophages. In a few lines:
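IL-1α is quantified by ELISA at 24 h in the endothelial/macrophage IMphg co-culture, with gain of signal fitted relative to DMSO. Parallel SRB total-protein staining flags overt toxicity.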

A short description of assay [8]: CCTE_Shafer_MEA_dev_firing_rate_mean: CCTE's Neural Network Formation Assay for Mean Firing Rate, Shafer Lab (AID 2284031).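 Also: curve fitted for loss of firing so AC50 reflects decreased mean firing rate.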 In outline:
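Extracellular spike frequency, AUC over DIV 5–12 recordings, in rat cortical neuron MEA cultures dosed from plating; loss direction vs DMSO.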

The nature of assay [9]: CCTE_Shafer_MEA_dev_active_electrodes_number: CCTE's Neural Network Formation Assay for Number of Active Electrodes, Shafer Lab (AID 2284040; active = hit-call score of the fitted dose curve at least 0.9, where 1 is the maximum;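 also: potency for loss of active electrodes versus DMSO so lower counts are hits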). In outline: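 Developing rat cortical networks on MEAs, exposed DIV 0–12. Value is the AUC of active-electrode counts (≥5 spikes/min) from days 5, 7, 9, 12, relative to DMSO.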
A short description of assay [10]: CCTE_Shafer_MEA_dev_burst_rate: CCTE's Neural Network Formation Assay for Burst Rate, Shafer Lab (AID 2284042).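 Also: potency for loss of burst rate below DMSO control.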 In outline: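 Cells plated, treated day 0; recorded DIV 5, 7, 9, 12; fed and re-treated DIV 5, 9. Endpoint: bursts per recording time, active-electrode well mean, trapezoidal AUC, fitted in decreasing direction against DMSO baseline.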
Assay [11] is described as follows: CCTE_Shafer_MEA_dev_bursting_electrodes_number: CCTE's Neural Network Formation Assay for Number of Bursting Electrodes, Shafer Lab (AID 2284043; active = hit-call score of the fitted dose curve at least 0.9, where 1 is the maximum;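 also: potency is for loss of bursting electrodes relative to DMSO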). In a few lines:
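Number of electrodes reaching ≥1 burst every 2 min was recorded at DIV 5, 7, 9 and 12 and collapsed as trapezoidal area under the curve. Cultures were rat cortical neurons on MEA plates, dosed continuously from plating with medium and treatment refreshed on DIV 5 and 9.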

The nature of assay [12]: CCTE_Shafer_MEA_dev_per_burst_interspike_interval: CCTE's Neural Network Formation Assay for Burst Interspike Interval, Shafer Lab (AID 2284044).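 Also: potency for a decrease of within-burst interspike interval below DMSO level.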 In a few lines:
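Readout is the average time between spikes inside single-electrode bursts, taken as a well mean across bursting electrodes. Cortical neurons from rat developed networks on MEA plates under continuous 12-day exposure; recordings on days 5, 7, 9 and 12 were integrated by trapezoidal AUC.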

Assay [13] in a line: CCTE_Shafer_MEA_dev_burst_duration_mean: CCTE's Neural Network Formation Assay for Mean Burst Duration, Shafer Lab (AID 2284045).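 Also: curve fitted for loss meaning shorter burst duration than DMSO.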 In outline: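 Mean single-electrode burst duration (first to last spike), averaged over bursting electrodes per well, then integrated as area-under-curve across recordings at days 5, 7, 9 and 12. Rat cortical cultures on MEAs, compound present from plating, refreshed at feeds.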

Assay [14] in a line: CCTE_Shafer_MEA_dev_inter_network_spike_interval_mean: CCTE's Neural Network Formation Assay for Mean Inter-network Spike Interval, Shafer Lab (AID 2284047).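 Also: potency for a decrease in mean inter-network spike interval below DMSO.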 In a few lines: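 Rat cortical cultures, 1.5 x 10^5 cells/well on 48-well MEA plates; continuous exposure days 0–12, medium and compound refreshed DIV 5, 9. Mean time between consecutive network-spike peaks; AUC across DIV 5/7/9/12; DMSO baseline, negative fitting direction.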

A short description of assay [15]: CCTE_Shafer_MEA_dev_network_spike_number: CCTE's Neural Network Formation Assay for Number of Network Spikes, Shafer Lab (AID 2284048).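 As to AC50: fit as a loss of signal meaning fewer network spikes than DMSO.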 In a few lines:
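Number of network spikes (coordinated firing across electrodes) recorded on days 5, 7, 9 and 12 and summarised as area under the curve. Rat cortical cultures on MEA, continuous compound exposure with full medium/treatment exchange at DIV 5 and 9.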

Assay [16] is described as follows: CCTE_Shafer_MEA_dev_network_spike_peak: CCTE's Neural Network Formation Assay for Mean Number of Electrodes in Network Spike, Shafer Lab (AID 2284049).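 Also: fitted for loss of signal meaning fewer electrodes in network spikes than DMSO.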 In outline: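 Rat cortical primary culture, 1.5 x 10^5 cells/well, 48-well MEA (16 electrodes/well). Dosing day 0 through DIV 12, full media/compound exchange DIV 5, 9. AxIS adaptive spike detection; AUC over days 5/7/9/12; loss-of-signal vs DMSO.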

A short description of assay [17]: CCTE_Shafer_MEA_dev_spike_duration_mean: CCTE's Neural Network Formation Assay for Mean Spike Duration, Shafer Lab (AID 2284051).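 Also: potency for a decrease in mean network spike duration versus DMSO.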 In outline:
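Readout is the average length of network spikes, clustered firing across electrodes, summed over DIV 5, 7, 9 and 12 as area under the curve. Neurons from rat cortex developed networks on MEA plates under continuous 12-day exposure.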

Assay [18] in a line: CCTE_Shafer_MEA_dev_network_spike_duration_std: CCTE's Neural Network Formation Assay for Standard Deviation of Network Spike Duration, Shafer Lab (AID 2284052).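 Also: hits are decreases in network spike duration SD versus DMSO vehicle.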 In a few lines: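 Read-out is the trapezoidal area-under-the-curve across recordings made on days 5, 7, 9 and 12, fitted in the negative direction against DMSO baseline. Neurons were primary rat cortical cells treated from day 0, with treatment renewed at each feed.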

The nature of assay [19]: CCTE_Shafer_MEA_dev_per_network_spike_spike_number_mean: CCTE's Neural Network Formation Assay for Mean Number of Spikes in a Network Spike, Shafer Lab (AID 2284053). In a few lines: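 Continuous twelve-day exposure of developing rat cortical networks grown over 16 microelectrodes per well; spontaneous firing is captured at four time points, and the per-network-spike spike number is integrated over development by trapezoidal AUC.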

Assay [20] in a line: CCTE_Shafer_MEA_dev_per_network_spike_spike_percent: CCTE's Neural Network Formation Assay for Percent of Spikes in a Network Spike, Shafer Lab (AID 2284054). In outline: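 Metric: fraction of spikes falling in a 0.05 s window at network-spike peaks. Recordings were made on days 5, 7, 9 and 12 and collapsed by trapezoidal AUC. Cultures were rat cortical neurons on MEA plates, dosed continuously from plating, re-dosed at media changes.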

Structures are written as SMILES. Inconclusive results are not listed. A structure can be active in one record and inactive in another. The source made the active and inactive calls. The calls were made as follows, unless noted: active = hit-call score of the fitted dose curve at least 0.9, where 1 is the maximum; inactive = score below 0.9.

For orientation: AC50 means the midpoint of the concentration-response curve, whichever way the signal moves. On to `OC(C(F)(F)F)(C(F)(F)F)C(O)(C(F)(F)F)C(F)(F)F`, for which the AC50 in assay [1] was 39.5 µM (active); in [2], 13.1 µM (active); in assay [3], 18.9 µM (active); in [4], 0.218 µM (active); in assay [5], 45.6 µM (active); in assay [6], 5.86 µM (active). For the same molecule, the AC50 in assay [7] is 7.66 µM (active). Further, the result in assay [1], in [2], in assay [3], in assay [4], in assay [5] and in assay [6] was inactive. For the same molecule, the outcome in assay [7] was inactive.
In the case of `COc1ccc2cc3[n+](cc2c1OC)CCc1cc2c(cc1-3)OCO2`, the AC50 was 0.106 µM (active) in assay [8]; 0.161 µM (active) in [9]; 0.0928 µM (active) in [10]; 0.13 µM (active) in [11]; 0.381 µM (active) in assay [12]; 0.291 µM (active) in assay [13]. The AC50 was 0.236 µM (active) in [14]; 0.0798 µM (active) in assay [15]; 0.156 µM (active) in [16]; 0.13 µM (active) in assay [17]; 0.0974 µM (active) in [18]; 0.109 µM (active) in [19]. In addition, in assay [20], the AC50 was 0.117 µM (active).
Turning to `CNCCC(Oc1ccc(C(F)(F)F)cc1)c1ccccc1` (stereo not given), the AC50 in [8] is 1.87 µM (active); in assay [9], 2.55 µM (active); in [10], 2.77 µM (active); in assay [11], 1.79 µM (active); in assay [12], 3.14 µM (active); in [13], 2.81 µM (active). Besides, the AC50 was 1.4 µM (active) in assay [14]; 2.8 µM (active) in [16]; 1.88 µM (active) in [17]; 2.01 µM (active) in assay [18]; 1.07 µM (active) in [19]; 7.65 µM (active) in assay [20]. The molecule was classed as inactive in assay [15].

The values are drawn from PubChem BioAssay (EPA / NIEHS).
